From the supplement of paper PMC11417369
± gives the standard deviation of the averaged measurements. The full ranking holds about 25,000 sequences; the median of “ln(normalized median fluorescence intensity)” is about 7.9, and the highest 2% start at about 11. This excerpt belongs to a sample that is enriched for the highest values.

System: PfAP2-I AP2 domain 3 (GST-tagged)
Assay: gcPBM binding intensity (ln(normalized median fluorescence intensity)); higher = stronger DNA binding
In short: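 In this array assay, P. falciparum DNA-binding domains with a GST tag, expressed in E. coli, were applied for 1 h to primer-extended double-stranded 36-bp intergenic genomic probes and negative controls on an Agilent 4 × 180k array. Bound protein was visualised with Alexa488 anti-GST antibody at 488 nm. Binding intensity is the highest Masliner-normalised natural-log median intensity across replicate spots of either probe orientation.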

| Sequence | gcPBM binding intensity (ln) |
| --- | --- |
| GAGAGGTATCAAAAATGTACACATATATATATGTAT [XGTACX_site5611] | 7.79 ± 0.47 |
| AATATAAATAATTATACACACTTAATATATATATAC [CACACA_site5533] | 7.9 ± 0.33 |
| TAGATTATTATACTAGTGCAAATTATTTAAGAAAAA | 10 ± 0.34 |
| TATAATTATATTTGGAGTACAAATTTTTTTTTTTTT [XGTACX_site7494] | 7.765 ± 0.007 |
| TTTATTTGTAACGGTTGTACTTGTATATCATTATGA [XGTACX_site4281] | 7.72 ± 0.4 |
| AAAAGGGAAATAAAATAAAAAAAGAAACATATATAG [CACACA_negctrl_site455] | 7.72 ± 0.76 |
| ACAAATTGTTAAAGGTGTACAATACATATATAAGAA [XGTACX_site4906] | 8.46 ± 0.56 |
| TTTTTTTTTTTTTTTTTTTTTTTTGGGTCCCATACA [CACACA_negctrl_site913] | 8.1 ± 0.63 |
| TAATTATTCTATTAAGTGCATATATTTTTAAAAAGA | 9.89 ± 0.3 |
| TATTAATTTCTTTTTTCTCATCACTTTCAAAATGAA [CACACA_negctrl_site1055] | 7.9 ± 0.47 |
| GAAAAATTAAAAATAACACACACATATATATATTTA [CACACA_site8896] | 7.56 ± 0.4 |
| TTGCATTAATTTATGTGTACATATAAATTTTTATTT [XGTACX_site3060] | 8.21 ± 0.15 |
| TTAATAATTAATTATAGTACACATTTATATTAATAA [XGTACX_site190] | 7.915 ± 0.064 |
| ATATATATATAATTTGTACACACAAATATGCATATA [CACACA_site9136] | 9.18 ± 0.24 |
| AGGATACACGGACACACACACATATAGATTTATATA [CACACA_site6552] | 8.14 ± 0.2 |
| ACATTAAGACACATTGCACACGTGCACCCATAGAAA [CACACA_site8029] | 10.965 ± 0.007 |
| TTTATTCAAGGAATAGTGCATAATAATAAGTATTAT | 11.2 ± 0.62 |
| TTTAATTATTAAATGGTGCACTTGAAATATAAAAAT | 11 ± 0.45 |
| TAAATTAATAAACAAGTGCATATATATATATATATA | 10 ± 0.49 |
| GATATAATGTGTTTGGTATTCTTGATAGATAGTTTT [CACACA_negctrl_site1711] | 7.7 ± 0.47 |
| ATAAAGATTAACAAAGTGCATTTATATATATAATCT [GTGCAC_site9407] | 9.865 ± 0.092 |
| CATATTGGTATGCTCATGCACTTTTATTTTGTTATT [GTGCAC_site9553] | 8.52 ± 0.53 |
| TATATATATAAATGAATGCACTTTAGAAAAAAGTAC | 10.2 ± 0.23 |
| ATTTAATGTATTTTGCGTACGAATTATTTTATTTCA [XGTACX_site7331] | 7.93 ± 0.49 |
| ATGATATGCAATTTAGTGCATAACAAAATTGGTATA | 10.9 ± 0.49 |
| ACAAAACTCTTTAATTGTACAAATATAATATAAAAA [XGTACX_site5690] | 7.74 ± 0.63 |

| Sequence | gcPBM binding intensity (ln) |
| --- | --- |
| AATGAGAAGGACTGCACACTAAAATGGAAGGAGAAA [CACACA_site1575] | 8.28 ± 0.79 |
| AGGGAAAAAAAAAAAGTGCATTTGTATTAAATGAAT | 9.9 ± 0.028 |
| TAAATATATTAAGCTTGTACATGAAAAAAAAAAAAA [XGTACX_site3264] | 8.1 ± 0.59 |
| CTTAAACTTTTAAATACACACATACAGACATACACA [CACACA_site6401] | 8.055 ± 0.021 |
| TTAAAAAAATATTGAAGTACACACATTATAAACTTT [XGTACX_site3548] | 7.89 ± 0.38 |
| ATAACAAAATGAAGAGTGCATTACCAAGTGGGTAAA [GTGCAC_site9450] | 10.93 ± 0.014 |
| TTAAAAGTAAGCAAAGTGCATATAACAAAAGTAAAG | 10.01 ± 0.092 |
| ATATGTATTTATATATGTTTGATTTTTTTTTTTTTT [TGCATGCA_negctrl_site506] | 7.71 ± 0.26 |
| TCCTGCCTCTCTTTGGTGCGTTGTAACCCTCGAGGA | 10.3 ± 0.11 |
| GGGAATATAAGTACACGATAATATGTGATAAGGTCT [CACACA_negctrl_site1502] | 8.28 ± 0.86 |
| TAATGCAACATTTATGTGCACATAAATATTTTTTAA | 9.815 ± 0.064 |
| TTCATATATTATTATGCATGTTCATAAATTATCTAA [TGCATGCA_site896] | 7.88 ± 0.58 |
| GTTTATTGATTTATTTGTACTTATATATATATTTCA [XGTACX_site5098] | 8.07 ± 0.63 |
| TAAACGTTAGTATGTGTGCACATTAGTAATTTAAAA | 9.65 ± 0.3 |
| TATAAATTTATACCAGTGCATTTTGAAATATATATA | 9.47 ± 0.057 |
| GGAAACCCTCCCAAATGTACTTTTATAAAAAAATAC [XGTACX_site5502] | 8.2 ± 0.6 |
| ATTGATTATTTTCTAGTGCATAAAATAATTTTTTTT | 10.5 ± 0.51 |
| TATATATATATCAAGTGTACTTGTGTTTGTAATATT [XGTACX_site8854] | 9.165 ± 0.049 |
| AAATATATATAAAACTCACACATTATCTTATAACCA [CACACA_site5268] | 7.83 ± 0.23 |
| AAAAATAAAAAAAAATTAAAATATATATATTTTGTT [TGCATGCA_negctrl_site102] | 7.49 ± 0.67 |
| TTTATAAAAAGCATAACACACACATGTCAATATATA [CACACA_site8286] | 7.71 ± 0.52 |
| TGTGTATATAAATAATGTACATATATATTTTTTTAT [XGTACX_site7341] | 7.79 ± 0.22 |
| GTCAAATTTTTGTGCACACATATATAGTTATTATTA [CACACA_site2241] | 11.2 ± 0.23 |
| TTTATATTCTTAAGTGTGCACTATATATATATATAT [GTGCAC_site9719] | 11.2 ± 0.23 |
| TCGTAAACTTTATGCACACACATATACATATTTCAT [CACACA_site739] | 10.2 ± 0.53 |
| TTTAATTAAATATGTATATATATTCATGTATGTATA [GTGCAC_negctrl_site14] | 7.68 ± 0.26 |

| Sequence | gcPBM binding intensity (ln) |
| --- | --- |
| ATATTTTCTTTTTAAAGTACATATTTGATTACAATA [XGTACX_site8414] | 7.66 ± 0.5 |
| ATGTATATTTTTATGTGTACGTAATAAAACATAATA [XGTACX_site7777] | 8.33 ± 0.27 |
| CTCATTTTGTTAATGGTGCAAAAAAAAAAAAAAAAA | 11.1 ± 0.73 |
| TTACATACAATTGGTGTGCACATATATATATATATA | 10.29 ± 0.049 |
| TATTATTCAAAATTTGTGCACAAAATTAAAGGAACA | 10.8 ± 0.27 |
| AAAAAAAAAAAAAAAACACACAAACAAATGAATAAA [CACACA_site5769] | 8.76 ± 0.66 |
| AAAAAAAAAAAAAGTGCACACTTTTAATATAAATAT [CACACA_site3314] | 10 ± 0.35 |
| ATACAAGAATTAAACACACACAAAATATAAATTCTT [CACACA_site3005] | 7.85 ± 0.71 |
| AATATGTTATAAATATGTTATAAATAATAAATAAAT [GTGCAC_negctrl_site135] | 7.74 ± 0.62 |
| ATATTTTATATAATAGTGCAAATAATATTAAATAAT | 10.8 ± 0.37 |
| AAATAAGAAAAAGCGCGTACACATAACATTTTTATA [XGTACX_site8807] | 7.82 ± 0.54 |
| ACCAATAAATATTTGGTGCATACATATATATATATA | 10.31 ± 0.064 |
| TTAAAAAATATATGCGTGCACTAATATTTCATATGC | 11.5 ± 0.2 |
| CATTATCATGTTTTTTGTACTCATAATAAAAAGCAG [XGTACX_site2056] | 8.03 ± 0.21 |
| AATATATATATATGTGCACACATATATAATATGTAT [CACACA_site716] | 9.2 ± 0.58 |
| TATTTATAAATATGTGTGCACAATTTATTTTATAAT | 11 ± 0.26 |
| AACCAATTATATTTACGTACGTACGGTTTTTTATAT [XGTACX_site1291] | 7.94 ± 0.48 |
| TTTTCTTACACGAATTTTAAATTCAATATTAAACAT [CACACA_negctrl_site286] | 8.03 ± 0.44 |
| TCTTATTTAAAAATAGCACACATTATATATATATAT [CACACA_site8916] | 9.44 ± 0.26 |
| AAAAAAAATATACATACATGCATACATAAGTTTCTA [TGCATGCA_site998] | 7.55 ± 0.73 |
| CCATGATTATTAGATTGTACATAACATACAAATTGA [XGTACX_site314] | 7.68 ± 0.45 |
| GATAAAATCACTGGTGCATGTAGATATATAATATTA [TGCATGCA_site589] | 9.12 ± 0.085 |
| TGTAGAAATGGGTGCACACACATATAAAATCTATAT [CACACA_site7224] | 10.4 ± 0.59 |
| ACATATTAAATATGAGTGCAATATATATATATATAA | 10.9 ± 0.43 |
| ATTTTTTTTTTTTTTTTTTTTGCACCATAAAATAAT [CACACA_negctrl_site1324] | 11.2 ± 0.56 |
| AAAATTATTTAGTAAGTGCAAAAAAAAAAAAAAAAA | 10.1 ± 0.23 |

| Sequence | gcPBM binding intensity (ln) |
| --- | --- |
| TATAATAACAATTTAGTGCATATAATAATATTTTAT | 10 ± 0.19 |
| AACGGGTAATGCACAAAAAAAAAAAAATAAAATAAA [TGCATGCA_negctrl_site474] | 11.4 ± 1 |
| TATGTAATAAAATATACACACAATATACTTATATAT [CACACA_site3682] | 7.53 ± 0.55 |
| TTTTTAACGTATAAGGTGCACTGTATATGGTACTCA | 11 ± 0.33 |
| ATAATGAACAAAGTAGTGCACTTTCCTTATCTTTTC | 11.4 ± 0.26 |
| TAAAATATGTCATGGGTGCTTCTTTTTATACCTATG [GTGCAC_site9888] | 8.49 ± 0.38 |
| TGTATATGGTTTGTGCAAAAATTTATTAATGTGTAA [TGCATGCA_negctrl_site374] | 8.8 ± 0.35 |
| TATAATTATTTTTTTCTAAATATTATAAGGTATTCA [GTGCAC_negctrl_site205] | 7.18 ± 0.33 |
| TAAAATAATTTATGCATACACACATATATATATATA [CACACA_site4021] | 9.49 ± 0.26 |
| GAAACTATGTAATGCACACCAAAATAAAATTATTAA [CACACA_site1904] | 10.9 ± 1 |
| TTAAAATCTTGAAAAGTGCATTATCATTTTGTAACG [GTGCAC_site9447] | 11.4 ± 0.73 |
| GGAAAAAATATATGCACACCCCCCAAAAAAAAAAAA [CACACA_site2222] | 10.6 ± 0.2 |
| AAAAAAAAAAAATACGTGCACTATGATATATTATAT | 11.4 ± 0.36 |
| TATTATTATTTTATGGTGCAAAAAAAAAAAAAAAAA | 10.9 ± 0.61 |
| AATTGTGCATTATATTGTACACGTGTTGTATATATT [XGTACX_site975] | 11.1 ± 0.4 |
| AAAAATATAATATAATGTACACATAAACAAAAAAAA [XGTACX_site3658] | 7.92 ± 0.57 |
| CATATAAAAATGTGCACACACACACCGATATATATT [CACACA_site4940] | 9.59 ± 0.17 |
| TGTTTTTCATAGTGCACACATAACCAAAAATAGTAT [CACACA_site3150] | 11.5 ± 0.67 |
| TATATATATATGTGCACACATAAAGATATTATTTTT [CACACA_site3733] | 10.2 ± 0.042 |
| ATATTGCTTATTTGATGTACGAATACACTAGTATTA [XGTACX_site4536] | 7.79 ± 0.64 |
| TTTGTGTATATATAATGTACATTATATTTTTATTAT [XGTACX_site6506] | 8.13 ± 0.45 |
| AATATTATAAATGATACACACTTAAAATACAGACAC [CACACA_site8868] | 8.19 ± 0.4 |
| TGTAATGTTTACAACACACAAATTATAAATACAAAA [CACACA_site5047] | 7.67 ± 0.59 |
| AAAAATAAACAATATATAGTTATATATATATATATA [TGCATGCA_negctrl_site82] | 9.29 ± 0.69 |
